Experimental data taken from the supplement of paper PMC8975748.
± gives the standard deviation of the averaged measurements.

How the values were obtained:
[1] = tested on: Saccharomyces cerevisiae BY4741 SeMeCo community; assay: z-score of prototroph abundance vs DMSO median; higher = larger share of this subpopulation than in DMSO controls; conditions: 10 µM; 24 h; SM minimal medium; subpopulation (auxotrophy): Prototroph
In short: (§1)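 Scoring was based on each subpopulation's abundance, expressed as a z-score against the vehicle-well median. A Saccharomyces cerevisiae BY4741 community with four plasmids, each restoring one auxotrophy and encoding a distinct fluorescent protein, was pre-grown overnight to OD600 1.0, diluted to 0.3, and added at 70 µl to 384-well plates acoustically predosed with library drugs (10 µM final). It then grew 24 h in minimal SM medium before paraformaldehyde fixation and automated confocal microscopy, with single-auxotroph fluorescent strains setting thresholds and autofluorescence correction.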

[2] = tested on: Saccharomyces cerevisiae BY4741 SeMeCo community; assay: z-score of subpopulation abundance vs DMSO median, subpopulation auxotrophic for M; higher = larger share of this subpopulation than in DMSO controls; conditions: 10 µM; 24 h; SM minimal medium; subpopulation (auxotrophy): M
In short: as §1

[3] = tested on: Saccharomyces cerevisiae BY4741 SeMeCo community; assay: z-score of subpopulation abundance vs DMSO median, subpopulation auxotrophic for L; higher = larger share of this subpopulation than in DMSO controls; conditions: 10 µM; 24 h; SM minimal medium; subpopulation (auxotrophy): L
In short: as §1

[4] = tested on: Saccharomyces cerevisiae BY4741 SeMeCo community; assay: z-score of subpopulation abundance vs DMSO median, subpopulation auxotrophic for U; higher = larger share of this subpopulation than in DMSO controls; conditions: 10 µM; 24 h; SM minimal medium; subpopulation (auxotrophy): U
In short: as §1

[5] = tested on: Saccharomyces cerevisiae BY4741 SeMeCo community; assay: z-score of subpopulation abundance vs DMSO median, subpopulation auxotrophic for H; higher = larger share of this subpopulation than in DMSO controls; conditions: 10 µM; 24 h; SM minimal medium; subpopulation (auxotrophy): H
In short: as §1

[6] = tested on: Saccharomyces cerevisiae BY4741 SeMeCo community; assay: z-score of subpopulation abundance vs DMSO median, subpopulation auxotrophic for LU; higher = larger share of this subpopulation than in DMSO controls; conditions: 10 µM; 24 h; SM minimal medium; subpopulation (auxotrophy): LU
In short: as §1

[7] = tested on: Saccharomyces cerevisiae BY4741 SeMeCo community; assay: z-score of subpopulation abundance vs DMSO median, subpopulation auxotrophic for LM; higher = larger share of this subpopulation than in DMSO controls; conditions: 10 µM; 24 h; SM minimal medium; subpopulation (auxotrophy): LM
In short: as §1

[8] = tested on: Saccharomyces cerevisiae BY4741 SeMeCo community; assay: z-score of subpopulation abundance vs DMSO median, subpopulation auxotrophic for HU; higher = larger share of this subpopulation than in DMSO controls; conditions: 10 µM; 24 h; SM minimal medium; subpopulation (auxotrophy): HU
In short: as §1

[9] = tested on: Saccharomyces cerevisiae BY4741 SeMeCo community; assay: z-score of subpopulation abundance vs DMSO median, subpopulation auxotrophic for UM; higher = larger share of this subpopulation than in DMSO controls; conditions: 10 µM; 24 h; SM minimal medium; subpopulation (auxotrophy): UM
In short: as §1

[10] = tested on: Saccharomyces cerevisiae BY4741 SeMeCo community; assay: z-score of subpopulation abundance vs DMSO median, subpopulation auxotrophic for HL; higher = larger share of this subpopulation than in DMSO controls; conditions: 10 µM; 24 h; SM minimal medium; subpopulation (auxotrophy): HL
In short: as §1

[11] = tested on: Saccharomyces cerevisiae BY4741 SeMeCo community; assay: z-score of subpopulation abundance vs DMSO median, subpopulation auxotrophic for HLM; higher = larger share of this subpopulation than in DMSO controls; conditions: 10 µM; 24 h; SM minimal medium; subpopulation (auxotrophy): HLM
In short: as §1

[12] = tested on: Saccharomyces cerevisiae BY4741 SeMeCo community; assay: z-score of subpopulation abundance vs DMSO median, subpopulation auxotrophic for HLUM; higher = larger share of this subpopulation than in DMSO controls; conditions: 10 µM; 24 h; SM minimal medium; subpopulation (auxotrophy): HLUM
In short: as §1

[13] = tested on: Saccharomyces cerevisiae BY4741 SeMeCo community; assay: mean cell size (pixel area) (pixels); higher = larger cells; conditions: 10 µM; 24 h; SM minimal medium
In short: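 A Saccharomyces cerevisiae BY4741 community carrying four plasmids, each with a fluorescent marker and each complementing one auxotrophy, was exposed for 24 h to drug at a final 10 µM in SM medium in acoustically predosed 384-well plates. The overnight preculture (OD600 = 1.0) was diluted to OD600 = 0.3 before 70 µl was added per well. Cells were then fixed with paraformaldehyde, imaged by automated confocal microscopy and analysed in Harmony to derive mean cell pixel area per well, averaged over 3 replicates. Same SeMeCo high-content imaging drug screen: Selleck FDA-approved drugs at 10 µM, 24 h in SM medium, 384-well plates, 3 replicates.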

[14] = tested on: Saccharomyces cerevisiae BY4741 SeMeCo community; assay: z-score of subpopulation abundance vs DMSO median, subpopulation auxotrophic for HM; higher = larger share of this subpopulation than in DMSO controls; conditions: 10 µM; 24 h; SM minimal medium; subpopulation (auxotrophy): HM
In short: as §1

[15] = tested on: Saccharomyces cerevisiae BY4741 SeMeCo community; assay: z-score of subpopulation abundance vs DMSO median, subpopulation auxotrophic for HUM; higher = larger share of this subpopulation than in DMSO controls; conditions: 10 µM; 24 h; SM minimal medium; subpopulation (auxotrophy): HUM
In short: as §1

[16] = tested on: Saccharomyces cerevisiae BY4741 SeMeCo community; assay: z-score of subpopulation abundance vs DMSO median, subpopulation auxotrophic for LUM; higher = larger share of this subpopulation than in DMSO controls; conditions: 10 µM; 24 h; SM minimal medium; subpopulation (auxotrophy): LUM
In short: as §1

| Structure (SMILES) | z-score of prototroph abundance [1] | z-score of subpopulation abundance [2] | z-score of subpopulation abundance [3] | z-score of subpopulation abundance [4] | z-score of subpopulation abundance [5] | z-score of subpopulation abundance [6] | z-score of subpopulation abundance [7] | z-score of subpopulation abundance [8] | z-score of subpopulation abundance [9] | z-score of subpopulation abundance [10] | z-score of subpopulation abundance [11] | z-score of subpopulation abundance [12] | mean cell size [13] | z-score of subpopulation abundance [14] | z-score of subpopulation abundance [15] | z-score of subpopulation abundance [16] |
| --- | --- | --- | --- | --- | --- | --- | --- | --- | --- | --- | --- | --- | --- | --- | --- | --- |
| O=c1[nH]c(=O)n([C@H]2C[C@H](O)[C@@H](CO)O2)cc1I [Idoxuridine] | 0.18 | -0.27 | 0.48 | 0.23 | -0.48 | -0.03 | 0.06 | -0.23 | -0.05 | -0.43 | -0.75 | -0.73 |  |  |  |  |
| O=C1OCCN1/N=C/c1ccc([N+](=O)[O-])o1 [Furazolidone] | 3.52 | 1.9 | 2.57 | -7.17 | 3.6 |  | 1.07 | -5.84 | -6.39 | 2.14 | -0.06 | -0.24 | 13.1 ± 0.18 | 0.39 | -3.95 | -2.42 |
| CO/N=C(\C(=O)N[C@@H]1C(=O)N2C(C(=O)O)=C(CSc3nc(=O)c(O)nn3C)CS[C@H]12)c1csc(N)n1 [Ceftriaxone Sodium Trihydrate] | 0.45 | -1.17 |  | 0.09 | -0.32 |  | -0.18 |  | -2.42 | 0.91 |  | 0.83 |  |  | -2.14 |  |
| CC1(C)S[C@@H]2[C@H](NC(=O)C(C(=O)O)c3ccccc3)C(=O)N2[C@H]1C(=O)O (stereo partly drawn) [Carbenicillin disodium] |  | 0.64 | -0.23 | -0.46 | -0.07 | -0.26 | -0.02 | -0.53 |  | -0.49 |  |  |  |  | 0.12 | -0.76 |
| CSCC1CN(/N=C/c2ccc([N+](=O)[O-])o2)C(=O)O1 (stereo not drawn) [Nifuratel] | 1.73 | 3.2 | 3.68 | -7.52 |  | -5.94 | 3.06 | -5.85 | -7.21 | 4.21 |  | 1.35 | 13.05 ± 0.13 | 1.92 |  | -2.95 |
| CCCN(CCc1cccs1)[C@H]1CCc2c(O)cccc2C1 [Rotigotine] | 0.61 | 0.93 | 0.33 | -1.74 | -0.04 | -0.93 | 1.22 | -1.03 | -1.79 | 0.46 |  | -0.54 | 12.6 ± 0.31 | 1.47 |  | -0.27 |
